# FBA Mtb inh: Mtb fructose-bisphosphate aldolase inhibition. 2.3% of 360,000 active. inhibition, % at 1 µM. purified M. tuberculosis FBA, fluorescence read-out. P9WQA3. AID 588726; in the data active = inhibition above about 27%;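 note: 0% = vehicle and 100% = reference inhibitor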
# Target sequence (P9WQA3 whole entry, looked up): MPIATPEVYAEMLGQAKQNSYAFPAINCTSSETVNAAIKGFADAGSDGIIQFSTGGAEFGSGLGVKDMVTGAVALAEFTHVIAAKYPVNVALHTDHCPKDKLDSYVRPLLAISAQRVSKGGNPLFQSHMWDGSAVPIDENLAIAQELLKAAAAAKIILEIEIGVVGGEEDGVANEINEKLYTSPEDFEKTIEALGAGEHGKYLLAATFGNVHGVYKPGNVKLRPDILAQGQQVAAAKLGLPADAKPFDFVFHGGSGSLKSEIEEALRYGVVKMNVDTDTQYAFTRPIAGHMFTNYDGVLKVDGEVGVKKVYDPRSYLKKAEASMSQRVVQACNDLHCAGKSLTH
# GDH-TPI counter-1: GDH-TPI coupled enzyme inhibition counter-screen. GDH-TPI coupled enzyme counterscreen, NADH absorbance. inhibition, % at 4.8 µM. 1.2% of 360,000 active. AID 588335;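 note: 0% = DMSO wells and 100% = wells lacking the enzyme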
# CCHF vOTU inh-1: blocks the CCHF virus ovarian tumor domain protease; CCHFV vOTU protease, Pep-AMC fluorescence; inhibition, % at 11.5 µM; 0.55% of 370,000 active; AID 651958; note: 0% = vehicle wells with enzyme and 100% = no enzyme wells
# DUSP3 inh: blocks human VHR1 dual specificity phosphatase | P51452 | recombinant VHR phosphatase, pNPP absorbance | 0.52% of 290,000 active | AID 1654 | inhibition, % at 13.3 µM; in the data active = inhibition above about 50%
# Target sequence (P51452 whole entry, looked up): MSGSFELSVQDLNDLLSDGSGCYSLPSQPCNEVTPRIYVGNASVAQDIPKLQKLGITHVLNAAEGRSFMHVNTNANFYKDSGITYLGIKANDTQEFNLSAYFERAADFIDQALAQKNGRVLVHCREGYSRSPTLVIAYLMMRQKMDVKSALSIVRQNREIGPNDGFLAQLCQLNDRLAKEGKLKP
# RecA splice inh: blocks M. tuberculosis RecA intein splicing. inhibition, % (no concentration beside the values). AID 2221. 0.75% of 290,000 active. P9WHJ3. cell-free RecA intein splicing, fluorescence; in the data active = inhibition above about 30%;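 note: 0% = vehicle wells and 100% = reference inhibitor control wells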
# SARS 3CLpro inh: SARS-CoV 3CLpro protease inhibition. recombinant SARS-CoV 3CLpro, quenched FRET peptide cleavage. inhibition, % at 6 µM. 0.14% of 290,000 active. P0C6X7; in the data active = inhibition above about 12%
# GFP chromophore: counter-screen GFP chromophore formation inhibition. 83% of 2,100 active. EC50, µM. shares compounds with RecA splice inh. cell-free GFP chromophore formation, fluorescence; call rule not given here
# Mtb FBA inh conf: Mtb FBA inhibition, confirmed | shares compounds with FBA Mtb inh | purified M. tuberculosis FBA, fluorescence read-out | inhibition, % at 1 µM | 78% of 5,600 active; in the data active = inhibition above about 27%;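 note: 0% = vehicle wells and 100% = reference inhibitor wells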
# GDH-TPI counter-2: GDH-TPI inhibition counter-screen for FBA inhibitors. shares compounds with FBA Mtb inh. GDH-TPI coupled enzyme counterscreen, fluorescence. inhibition, % at 1 µM. 81% of 5,600 active. AID 652141; in the data active = inhibition above about 10%
# GDH-TPI dose: GDH-TPI dose response counter-screen for Mtb FBA | shares compounds with FBA Mtb inh | GDH-TPI coupled enzyme assay, fluorescence, artifact counterscreen | IC50, µM | 79% of 170 active | AID 652145; call rule not given here
# CCHF vOTU inh-2: CCHFV vOTU protease inhibition, confirmation | shares compounds with CCHF vOTU inh-1 | Recombinant CCHFV vOTU, Pep-AMC fluorescence | AID 686976 | inhibition, % at 11.5 µM | 17% of 1,900 active
# Numbers without * were called inactive; nt = no result shown; + = active, no number. A selection: hits, their analogues and other compounds. The true share with any hit is near 4.7%. Cut-off read from the data, not from the text of the source, unless noted: active = inhibition above about 30%; inactive = the rest.
SMILES,FBA Mtb inh,GDH-TPI counter-1,CCHF vOTU inh-1,DUSP3 inh,RecA splice inh,SARS 3CLpro inh,GFP chromophore,CCHF vOTU inh-2,others
O=C(O)CSc1cc(NS(=O)(=O)c2ccc(Br)cc2)c2ccccc2c1O,3,0,114*,34,97*,11,0.68*,104*,
CC(=O)N1N=C(c2ccccc2)CC1c1ccccc1 (stereo unspecified),-1,7,8,5,0,-3,nt,nt,
Cc1oc2c(c1C(=O)N1CCC(C)CC1)C(=O)c1ccccc1C2=O,nt,nt,32*,11,79*,6,8.5*,16,
CN1OC[C@@H]2CN(C(=S)Nc3cc(C(F)(F)F)cc(C(F)(F)F)c3)[C@H](c3ccccc3Br)C[C@@H]21,nt,nt,16,nt,nt,nt,nt,nt,
Cc1ccccc1NC1=C/C(=N\S(=O)(=O)c2cccs2)c2ccccc2C1=O,-5,16,101*,7,37*,4,1*,98*,
COc1cc(/C=C2/C(=O)N(c3ccc([N+](=O)[O-])cc3)N=C2N2CCOCC2)ccc1O,-7,39*,115*,33,46*,-6,23*,8,
O=C(CSc1nc(=O)n2ccccc2n1)OCc1ccccc1,0,13,1,nt,-2,nt,nt,nt,
CN(Cc1ccccc1)C(=O)c1cccc(NC(=O)Cc2cccc(NC(=O)C3CCN(C(=O)CCc4ccccc4)CC3)c2)c1,nt,nt,-1,nt,nt,nt,nt,nt,
C=CC(=O)Nc1cccc(Nc2nc(N[C@H]3CC[C@H](N(C)C)CC3)nc3c2ncn3C(C)C)c1,2,7,nt,nt,nt,nt,nt,nt,
CC(=O)N(Cc1ccc(F)cc1)C1=C(NCCc2ccccc2)C(=O)c2ccccc2C1=O,-4,11,87*,6,78*,11,11*,63*,
COc1ccc(C(=O)CSc2nnc(-c3cccnc3)n2-c2ccc(C)cc2)cc1,nt,nt,-2,nt,nt,nt,nt,nt,
CC1=CC(C)(C)N2C(=O)C(=Nc3ccc(O)cc3)c3cccc1c32,0,8,82*,4,39*,6,>38,-10,
COCCn1c(N)c(C(=O)NCc2cccs2)c2nc3ccccc3nc21,101*,-11,-40,18,62*,-1,>38,nt,Mtb FBA inh conf=116*;GDH-TPI counter-2=77*
FC(F)(F)c1nc2nc(Cl)c(Cl)nc2n1CCCN1CCOCC1,48*,20,-88,nt,nt,nt,nt,nt,Mtb FBA inh conf=+;GDH-TPI counter-2=+
C=CCN1C(c2ccccc2)=CS/C1=C(\C#N)c1nnc2n1CCCCC2,-6,17,17,1,-1,4,nt,nt,
O=C(CCCCCN1C(=O)c2cccc3cccc(c23)C1=O)NCc1cccnc1,10,15,-11,27,0,1,nt,nt,
O=C(Nc1ccccc1N1CCCC1)C1CCN(C(=O)c2ccc(F)cc2)CC1,0,1,3,nt,0,nt,nt,nt,
O=C(NC1CCCC1)c1ccc2c(c1)N(Cc1ccc(F)cc1)CCS2,72*,5,-20,13,0,-4,nt,nt,Mtb FBA inh conf=1;GDH-TPI counter-2=2
COc1cccc(-c2cc(C(F)(F)F)nc(-n3cncn3)n2)c1,1,8,-9,13,1,-2,nt,nt,
O=C(NCc1ccccc1)N1CCN(Cc2nc3ccccc3c(=O)[nH]2)CC1,nt,nt,-5,nt,nt,nt,nt,nt,
COc1ccc(C(=O)/C=C/Nc2ccc([N+](=O)[O-])cc2C)c(OC)c1,-7,0,nt,9,-3,2,nt,nt,
O=C(O)c1ccc(S(=O)(=O)/N=C2\C=C(Nc3ccccc3F)C(=O)c3ccccc32)cc1,-6,7,122*,12,94*,8,0.17*,103*,
CC1=NN(c2ccc(Cl)cc2)C(=O)C1,1,-1,41*,37,96*,0,3.5*,-11,
CCOc1ccccc1Oc1coc2cc(OC(=O)c3ccco3)ccc2c1=O,32*,19,-33,13,33*,2,>38,nt,Mtb FBA inh conf=29*;GDH-TPI counter-2=21*
O=C(Nc1ccccc1C(=O)N/N=C/c1ccc(F)cc1)c1ccccc1Br,1,5,-12,24,1,6,nt,nt,
SMILES,FBA Mtb inh,GDH-TPI counter-1,CCHF vOTU inh-1,DUSP3 inh,RecA splice inh,SARS 3CLpro inh,GFP chromophore,CCHF vOTU inh-2,others
CC(C)CN(C(=O)COC(=O)CSc1ccc(Br)cc1)C1CCS(=O)(=O)C1 (stereo unspecified),5,11,-7,nt,nt,nt,nt,nt,
CCOC(=O)C1CCN(C(=O)c2c(C)oc3c2C(=O)c2ccccc2C3=O)CC1,-1,-8,61*,8,69*,9,4.7*,46*,
COCCOC(=O)c1c(C)oc2ccc(OC(=O)c3ccco3)cc12,-1,2,-1,21,24,-6,nt,nt,
CC(C)CNc1ncnc2c1ncn2[C@H]1CN(C2CCCC2)C[C@@H](CO)O1,-1,-5,-4,nt,nt,nt,nt,nt,
CCOC(=O)c1c(CSC(=N)N)n(-c2ccc(C)cc2)c2cc(Br)c(OC(C)=O)cc12,2,0,46*,41,70*,5,7.9*,-2,
COc1ccc(OCc2cc(C(=O)NC3CCOC(C)(C)C3)no2)c2ccccc12 (stereo unspecified),7,7,43*,26,54*,-7,12*,22,
COC(=O)COc1c(Cl)cc(C(c2c(C)[nH][nH]c2=O)c2c(C)[nH][nH]c2=O)cc1OC,4,10,12,1,96*,2,0.58*,nt,
COc1ccc(-c2oc3ccc(-c4cc(OC)c(OC)c(OC)c4)cc3c2-c2ccc(OC)cc2)cc1,nt,nt,-9,nt,1,nt,nt,nt,
Cc1oc2cc([N+](=O)[O-])c(O)c([N+](=O)[O-])c2c1C(=O)c1ccc(Cl)cc1,72*,31*,13,16,37*,1,22*,nt,Mtb FBA inh conf=14;GDH-TPI counter-2=13*
O=C(CSc1nc2nc(-c3cccs3)cc(C(F)(F)F)c2c(=O)[nH]1)Nc1c(F)c(F)c(F)c(F)c1F,4,7,-4,10,5,-4,nt,nt,
COc1ccc2c(c1)CN1CN(CC(C)C)S(=O)(=O)CC21 (stereo unspecified),nt,nt,-10,nt,nt,nt,nt,nt,
Cc1ccc(C)c(S(=O)(=O)/N=C2\C=C(NS(=O)(=O)c3ccccc3)C(=O)c3ccccc32)c1,-7,15,30*,18,75*,10,5.4*,25,
CC1=NN(Cc2ccccc2)C(=O)C1,1,-7,36*,-6,89*,-3,7.6*,-19,
COc1ccc(OC)c(NC(=O)Nc2ccc(O)c3ccccc23)c1,5,3,73*,nt,78*,nt,1.2*,-15,
O=C(c1cccc(C(=O)N2CCN(c3ncccn3)CC2)c1)N1CCN(c2ncccn2)CC1,5,6,-8,0,-4,7,nt,nt,
COc1ccc(C2C(C#N)=C(C)NC3=C2C(=O)CC(C)(C)C3)cc1 (stereo unspecified),17,13,-96,-23,-31,10,nt,nt,
Cc1ccc(C)c(S(=O)(=O)Nc2ccc(O)c3ccccc23)c1,1,14,62*,8,95*,4,0.23*,-8,
